Measurements as given in ChEMBL document CHEMBL3988442, “University of Dundee, Small-Polar-MMV Screening Library” (2021).
Among all 48,000 compounds or so, about 13,000 (27%) showed an effect of 50% or more. The list shows a part of the results.

Test system: Wolbachia pipientis
Experiment: Anti-Wolbachia Cell-Based Screen
Format: functional
Set-up: scale not given: in the data most compounds retested in dose-response had high values
Conditions: 5 µM

| SMILES | Percent Effect [%] |
| --- | --- |
| Cc1csc(C2(NCCC(=O)N3CCOCC3)CCCC2)n1 | -0.7458 |
| CN(Cc1cccc(-n2cccn2)c1)Cc1c[nH]cn1 | 125 |
| NC1C=C(C(F)(F)F)NC=C1c1ccccc1 (stereo not given) | 86.08 |
| CCOC(CC)C(=O)NCc1ccnc(Oc2ccc(F)cc2)c1 (stereo not given) | -12.82 |
| Cc1cccnc1C(=O)N1CCCC(c2[nH]ncc2S(C)(=O)=O)C1 (stereo not given) | -6.313 |
| CCc1ncnc2c1CCN(C(=O)c1cccn1C)CC2 | -9.929 |
| Cc1ccc(C(=O)N2CCCCC2CNC(N)=O)cc1F (stereo not given) | 100.6 |
| Cc1ccc(Cc2cnc(NC(=O)C3CNC(=O)N3)s2)cc1F (stereo not given) | 1.212 |
| COc1cc(N2CC[C@@H]3O[C@H](C(=O)N(C)C)C[C@@H]32)ncn1.O=C(O)C(F)(F)F | 99.56 |
| COc1cc2c(cc1CN1C[C@@H](CN3CCOCC3)[C@@H](CO)C1)CCC2 | 3.11 |
| COCC(=O)N1CC[C@H]2C[C@H](c3nc(C)no3)O[C@@H]2C1 | 4.349 |
| Cn1cc(-c2ccnc(NCC3CCCCO3)n2)cn1 (stereo not given) | -0.1287 |
| CN(Cc1ccc(F)cc1)CC1(O)CCN(C(=O)c2ccccn2)C1 (stereo not given) | 129.8 |
| C[C@@H]1CN(c2ccc3c(Cl)ccnc3c2F)CC(C(N)=O)O1 (stereo not given in full) | -9.196 |
| COCCN1CCN(c2nc(C3CCCC3)nc3c2cnn3C)CC1 | 8.561 |
| CC(C)COCC1CN(C(=O)c2cscn2)Cc2ncn(C)c21.O=C(O)C(F)(F)F (stereo not given) | 123.8 |
| CC(C(=O)NC1(C#N)CCCCC1)N1CCc2c(ncn2C)C1 (stereo not given) | -1.256 |
| CN(C)C(=O)CN1CCO[C@H]2CN(Cc3cccc(F)c3)C[C@H]21 | 99.44 |
| CN(Cc1cccs1)C(=O)CN1CCCC1Cn1cncn1 (stereo not given) | 4.485 |
| CCc1ncc2c(n1)CN(Cc1nc(C)c(C)o1)CC2 | -17.94 |
| CCOCC(=O)N1C[C@@H]2COC[C@]2(c2nc(C)no2)C1 | 107.1 |
| CC1=C[C@@H](CNS(C)(=O)=O)[C@H](C(C)C)C[C@H]1CC(=O)NCCN(C)C | 5.044 |
| COC(=O)c1cccc(-c2nc(CC3CCN(C)CC3)no2)c1 | -1.18 |
| CN(C)CC1(O)CCCN(C(=O)Cc2ccc(Cl)c(Cl)c2)C1 (stereo not given) | 6.381 |

| SMILES | Percent Effect [%] |
| --- | --- |
| COCc1ccc(C(=O)N2CCCN(C(=O)OCC(C)C)CC2)cc1 | 6.896 |
| O=C(NC[C@H]1OC[C@@H](NC2CCC(F)(F)CC2)[C@@H]1O)c1cccs1 | -23.1 |
| O=C(c1ccnnc1)N1CCc2onc(CN3CCCC3)c2C1 | -11.85 |
| CCN1CCC(NC(=O)CN2CCCC2Cn2cncn2)CC1 (stereo not given) | 1.475 |
| O=C(NCC1(Sc2ccccc2)CC1)c1ccc(=O)[nH]n1 | 98.28 |
| COc1ccccc1NC(=O)NCc1cn[nH]c1 | 15.69 |
| Cc1nn(C)cc1CNCc1ccc(N(C)C)cc1 | 119.7 |
| c1ncn(CC2CN(Cc3csc(C4CCCC4)n3)CCO2)n1 (stereo not given) | -2.779 |
| CNC(=O)c1cc(NC(=O)NCC2CCS(=O)(=O)C2)ccc1OC (stereo not given) | -3.737 |
| COCc1noc(CCNC(=O)c2ccc(C3CCCO3)s2)n1 (stereo not given) | -0.9385 |
| Cc1nn(C)c(C)c1CCC(=O)Nc1nnc(C2CC2)s1 | 27.73 |
| NCC(=O)N1CCCCC1c1ccc(F)cc1 (stereo not given) | -11.61 |
| Cc1ccccc1-c1noc(-c2ccc(NCC3COCCO3)nc2)n1 (stereo not given) | 87.55 |
| Cc1ccc(S(=O)(=O)NC[C@H]2OC[C@@H](NCc3ccccc3)[C@@H]2O)cc1 | -16.71 |
| Cc1nnc(N2C[C@H](OCc3ccncc3)[C@H]3OCCC[C@H]32)s1.O=C(O)C(F)(F)F.O=C(O)C(F)(F)F | -4.606 |
| N#CCCN(C(=O)CN1CCCC1c1ccccc1Cl)c1ccccc1 (stereo not given) | -18.96 |
| O=C1NC(c2ccccc2)=N[C@@]12CC[C@@H]1CN(Cc3ccoc3)C[C@@H]12 | -8.675 |
| COc1cccc(CCC2CCCN(C(=O)C3=NN(C)C(=O)CC3)C2)c1 (stereo not given) | 3.443 |
| CC1CCCCN1Cc1ccc(-c2ccccc2C(=O)O)cc1 (stereo not given) | -6.204 |
| O=S(=O)(NCCc1ccccc1F)N1CCOCC1 | 104.5 |
| Cc1nccn1CCCn1cncc1-c1ccc2c(c1)CCC(C)N2C.Cl (stereo not given) | 102.7 |
| O=C(CN1CCOC(c2ccccc2C(F)(F)F)C1)NC1CC1 (stereo not given) | 8.433 |
| CN(C)C(CNC(=O)c1nc(N2CCCC2)ncc1Cl)c1ccco1 (stereo not given) | 2.501 |
| O=C(O)C(F)(F)F.O=C(O)C(F)(F)F.c1ccc(OCc2nnc3n2CCN(CC2CCOCC2)C3)nc1 | 15.11 |

| SMILES | Percent Effect [%] |
| --- | --- |
| O=C(NCc1cccnc1)[C@@H]1CC[C@@H]2[C@@H](CCN2c2ncccn2)O1.O=C(O)C(F)(F)F.O=C(O)C(F)(F)F | 3.562 |
| CCCc1c(C2CCOC(C)(C)C2)nc(N)c(C#N)c1-c1cnn(C)c1 (stereo not given) | 105.7 |
| CCc1nc(NS(=O)(=O)c2cc(C)cc(F)c2)no1 | -9.734 |
| CCc1noc(C2CCCCN2C(=O)c2ccn(C3CCCC3)n2)n1 (stereo not given) | 52.74 |
| Cc1cccc(NC(=O)CN(C)C(=O)c2ccc(OC(C)C)nc2)n1 | 4.087 |
| Cc1ccsc1CN1CCC2(CC1)CC(OCc1cccnc1)CO2.O=C(O)C(F)(F)F.O=C(O)C(F)(F)F (stereo not given) | 12.52 |
| Cc1c(C(=O)N2CCSCC2)sc2nc(C(F)(F)F)ccc12 | -6 |
| O=C(NCc1cccnc1)c1nc2c(s1)CCCN2c1ncccn1 | -3.859 |
| CC(C)(O)c1cn(C2CCN(C(=O)CCc3ccncc3)CC2)nn1 | -4.68 |
| CCOCCn1nc(C)cc1C(=O)N1CCC2(CC1)[C@H](O)C[C@@H]2OCC | -36.55 |
| Cc1noc(C2(NC(=O)c3cccnc3O)CCCCC2)n1 | 14.46 |
| CCc1nc(CN(C)C(=O)c2cc(CN(CC)CC)c(CC)o2)no1 | 113.6 |
| COc1ccc(-c2noc(C(N)CCSC)n2)cc1 (stereo not given) | 92.78 |
| CC(NC(=O)N(C)Cc1ccc2c(c1)OCCO2)c1nncn1C (stereo not given) | -31.29 |
| Cc1ccc(CCN2C(=O)CC[C@H]3CN(Cc4cnn(C)c4)CC[C@H]32)o1 | 42.08 |
| COc1ccccc1C(=O)NC(c1ccccn1)[C@H]1CC[C@H](CN)CC1 (stereo not given in full) | 100.4 |
| CC(C)(C)c1ncc2c(n1)CN(C(=O)c1ccc3[nH]cnc3c1)C2 | -16.99 |
| COCCN1CCN(Cc2cccc(OCC(N)=O)c2)CC1C (stereo not given) | -2.971 |
| CCN(CC)C(CNC(=O)c1c(C)noc1C(C)C)c1ccsc1 (stereo not given) | 108.9 |
| Cc1ccc(-c2c[nH]c([C@@H]3COCCN3Cc3ncc[nH]3)n2)cc1 | 0.7932 |
| COCC(=O)N1CC[C@]2(O)CCN(Cc3ccsc3)C[C@@H]2C1 | 113.5 |
| O=C(N[C@H]1CN(C2CCOCC2)C[C@@H]1C1CC1)c1cc(O)no1 | 17.55 |
| CCOCC(=O)Nc1ccc(-n2ccc(C(N)=O)n2)cc1 | 5.23 |
| Cc1nc(CN2CCCn3cnc(COC(C)C)c3C2)cs1.O=C(O)C(F)(F)F | 6.346 |

| SMILES | Percent Effect [%] |
| --- | --- |
| COCCN1CCC2(CC1)CN(CCn1cccn1)C(=O)CO2.O=C(O)C(F)(F)F | -17.67 |
| Cc1nc(C)n(CC2CN(c3ccc(C#N)cn3)CCO2)n1 (stereo not given) | -2.345 |
| CC(C)c1cc(N2CCC(C(C)N3CCCC3)CC2)n2nccc2n1 (stereo not given) | -4.218 |
| O=C1CCC2(CCOC2)CN1Cc1nc2ccc(Cl)cc2[nH]1 (stereo not given) | -5.094 |
| COc1ccc(CNC(=O)NCc2cc(C)oc2C)cc1 | 2.864 |
| Cc1cccc2nc(CN3CCCC(Cn4ccnn4)C3)cc(=O)n12 (stereo not given) | -2.392 |
| CCn1ccnc1CN1CCCN(C(=O)c2sccc2C#N)CC1 | 2.639 |
| CCC(NC(=O)c1ccc(COC)o1)c1nc(C(F)(F)F)cs1 (stereo not given) | -11.95 |
| CCCc1nnc(N2CCN(Cc3ccccc3OC)CC2)o1 | 96.58 |
| COc1ccc(C[C@H]2CN(Cc3ccoc3)CC[C@@H]2OC)cc1.O=C(O)C(F)(F)F | 76.48 |
| CC(=O)NCCCC(=O)NC(C)c1nnc2n1CCC2 (stereo not given) | 91.49 |
| CC(C)c1nnc(NC(=O)NC2CCOc3ccccc32)s1 (stereo not given) | -12.43 |
| COCCN1CCC(NC(=O)NCC2(c3ccccc3)CC2)C1 (stereo not given) | -5.464 |
| N#Cc1cc2c(nc1SCc1cc(O)nc(O)n1)CCCC2 | 96.26 |
| CN1CC(NC(=O)Cc2csc(C(C)(C)C)n2)CCC1=O (stereo not given) | -3.161 |
| Cc1ccc(C)c(NC(=O)C(C)N2CCCN(c3nccs3)CC2)c1 (stereo not given) | 18.26 |
| COCc1noc(-c2ccc(N(C)Cc3cc(C)no3)nc2)n1 | -6.826 |
| Cc1nc(C)c(CC(=O)N2CCC(c3ccn4nccc4n3)CC2)s1 | 148.4 |
| FC(F)(F)c1ccccc1CCC1CCCN(Cc2cscn2)C1 (stereo not given) | 15.59 |
| O=C(c1ccc(-n2cnnc2)cc1)N1CCC(Nc2cccnn2)CC1 | 87.89 |
| CC(=O)N1CCC(Cc2cccc(-c3c(C)noc3C)n2)C1 (stereo not given) | 135.5 |
| Cc1ncoc1C(=O)N1CCCC(C(=O)c2cccc(OC(C)C)c2)C1 (stereo not given) | -0.1018 |
| CCSc1cc(C(=O)N(CC(F)F)C(C)C)ccn1 | -6.776 |
